This excerpt belongs to a sample that is enriched for hits.
AMA1-RON2 inh = qHTS for Inhibitors of AMA1-RON; Towards Development of Antimalarial Drug Lead: Primary Screen; AID 720542, 2013; 360,000 compounds, 0.2% hits; Potency, µM (series often up to 58.2 µM), without a hit: at the top dose activity change, negative = inhibition, usual class: inhibitors; Plasmodium falciparum AMA1 (3D7) - RON2 peptide interaction; AlphaScreen AMA1-biotinylated RON2 peptide binding; active = well fitted inhibition curve with a large enough effect; inconclusive = small, poorly fitted or top-dose-only effect; inactive = no such curve, though single readings can be large or run the other way;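 note: potency is the fitted concentration of half-maximal effect; 0% = vehicle wells and -100% = peptide control; nearly all actives have a fitted effect of over 45% in size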
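AMA1 (3D7) with his tag at 25 nM final met compounds first, then biotinylated RON2 peptide at 25 nM; detection used donor plus acceptor beads, 10 µg/mL apiece, read by AlphaScreen after 30 min at room temperature.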
CHX counter = Cycloheximide Counterscreen for Small Molecule Inhibitors of Shiga Toxin. cell reporter, cycloheximide protein synthesis inhibition counterscreen. max response, %. 300,000 compounds, 12% hits; in the data active = max response mostly above about 13%, no sharp cut-off; inactive = mostly below about 14%; note: read at 38.3 µM for the half of the compounds with a filed dose; 0% is about no effect
MARV entry inh = qHTS for inhibitors of binding or entry into cells for Marburg Virus; Marburg virus pseudotyped entry inhibition, cell reporter; Potency, µM (highest dose often 37.8 µM), without a hit: top-dose activity change, negative = inhibition, hits mostly inhibitors; 300,000 compounds, 1.8% hits; calls by dose curve; tested in HEK293 cells; note: potency is the fitted concentration of half-maximal effect; % is set by controls: 0 for no effect and ±100 for the full control effect
Lassa entry inh = qHTS for Inhibitors of binding or entry into cells for Lassa Virus; Potency, µM (doses to about 37.9 µM), for inactives: at the highest dose activity change, negative = inhibition, actives largely listed as inhibitors; Lassa virus pseudotype entry inhibition, cell reporter; AID 540256, 2011; 300,000 compounds, 1.2% hits; calls by dose curve; tested in HEK293 cells; note: potency is the fitted concentration of half-maximal effect; % is set by controls: 0 for no effect and ±100 for the full control effect; nearly all actives have a fitted effect of over 50% in size
Shiga toxin inh = A qHTS for Small Molecule Inhibitors of Shiga Toxin; inhibition, % at 38.7 µM; Vero cells, Shiga toxin protein synthesis inhibition reporter; 290,000 compounds, 9.2% hits; in the data active = inhibition mostly above about 28%, no sharp cut-off; inactive = mostly below about 43%; note: 0% is about no effect
* = called active by the depositor; [ ] = another dose, or the depositor's remark.

For CC1(C)CC(=O)C2=C(C1)Oc1nc3ccccc3cc1C2C(C#N)C#N (stereo not given) the results were AMA1-RON2 inh -6.3%, CHX counter -0.9, MARV entry inh inconclusive, Lassa entry inh 15.8µM* and Shiga toxin inh -3.4.
For CCOC(=O)c1ccc(NC(=O)c2ccccc2)cc1 the results were AMA1-RON2 inh -1.2%, CHX counter 48.7*, MARV entry inh inconclusive, Lassa entry inh 11.4% and Shiga toxin inh 81.4*.
For Cc1cccc(OCCNc2ccc([N+](=O)[O-])cn2)c1 the results were AMA1-RON2 inh -5.1%, CHX counter 6.4, MARV entry inh inconclusive, Lassa entry inh -25.7% and Shiga toxin inh 15.9.
Screening Cc1cccc(-c2nnc(SCCC(=O)O)o2)c1 returned MARV entry inh inconclusive and Lassa entry inh 1.26µM*.
For c1ccc(-c2nc(-c3cccnc3)n[nH]2)cc1 the results were CHX counter 31.4* and Shiga toxin inh 16.7.
`COc1ccc(C(=O)Cc2ccc(OC)c(OC)c2)c(OC)c1` gave AMA1-RON2 inh -0.6%, CHX counter 12.0*, MARV entry inh -29.3%, Lassa entry inh -3.5% and Shiga toxin inh 70.8.
Cc1ccc(S(=O)(=O)N(Cc2ccc(Cl)cc2)c2ccccc2C(=O)NCc2ccco2)cc1 was read as AMA1-RON2 inh -20.3%, CHX counter 32.6*, MARV entry inh inconclusive, Lassa entry inh -14.7% and Shiga toxin inh 43.7*.
Screening COc1cccc(NC(=O)c2c(C)nn(-c3ccccc3)c2Cl)c1 returned AMA1-RON2 inh -4.6%, CHX counter 19.0* and Shiga toxin inh 30.9.
`CCCCOC(=O)c1cc(=O)[nH]c2ccc(C)cc12` gave AMA1-RON2 inh 6.9%, CHX counter 5.1, MARV entry inh -5.6%[46.1 µM], Lassa entry inh 20.3%[46.1 µM] and Shiga toxin inh 0.8.
`O=C(Nc1ccc(C(=O)N2CCN(c3ccc(F)cc3)CC2)cc1)C1=CSCCO1` gave AMA1-RON2 inh 6.6%, CHX counter 12.9 and Shiga toxin inh 11.7.
`COc1ccc(Cl)cc1NC(=O)c1cc(-c2cc(C)ccc2O)n[nH]1` gave AMA1-RON2 inh 67.5%, CHX counter 10.3, MARV entry inh -13.3%[46.1 µM], Lassa entry inh 3.5% and Shiga toxin inh 26.6.
`O=C(Nc1ccc([N+](=O)[O-])cc1)c1cc2ccccc2nc1Cl` gave AMA1-RON2 inh -15.8%, CHX counter 20.1*, MARV entry inh inconclusive, Lassa entry inh -0.1% and Shiga toxin inh 8.3.
Cc1cc(C)nc(N2CCN(c3ccc(F)cc3)CC2)n1 was read as AMA1-RON2 inh -12.9%, CHX counter 1.8 and Shiga toxin inh 2.3.
CCOc1ccc(NC(=S)/C(=C(\[O-])c2ccc(C)c([N+](=O)[O-])c2)[n+]2ccccc2)cc1 was read as AMA1-RON2 inh -4.3%, CHX counter 32.9*, MARV entry inh 15.4%[46.1 µM], Lassa entry inh -2.0% and Shiga toxin inh 40.8*.
For Cc1ccc(NC(=S)NCc2ccc3c(c2)OCO3)cc1C the results were AMA1-RON2 inh -7.8%, CHX counter 13.0, MARV entry inh -0.5%, Lassa entry inh 6.3% and Shiga toxin inh -6.5.
CCOc1cc(CNCCc2ccc(S(N)(=O)=O)cc2)cc(Cl)c1OCc1ccccc1 was read as AMA1-RON2 inh -3.6%, CHX counter 8.7, MARV entry inh inconclusive, Lassa entry inh inconclusive and Shiga toxin inh -10.1.
Screening COc1cccc(OCc2cc(C(=O)N(C)C3CCCCC3)no2)c1 returned AMA1-RON2 inh 1.4%.
`COC(=O)c1ccc(C(C(=O)NCc2ccccc2)N(Cc2cccs2)C(=O)c2cnccn2)cc1` (stereo not given) gave AMA1-RON2 inh 26.3%, CHX counter -1.9, MARV entry inh inconclusive, Lassa entry inh -4.9% and Shiga toxin inh 1.0.
Screening N#C/C(=C(/O)c1cccs1)c1nc2ccccc2[nH]1 returned AMA1-RON2 inh 120.6%, CHX counter 4.2 and Shiga toxin inh 20.7.
S=C(Nc1ccccc1)c1nc2ccccc2s1 was read as AMA1-RON2 inh -16.5%, CHX counter 56.5*, MARV entry inh inconclusive, Lassa entry inh 10.6% and Shiga toxin inh 82.7*.
`COc1ccccc1/C=C/c1nc(C#N)c(N(C)C)o1` gave AMA1-RON2 inh -2.6%, CHX counter 33.2*, MARV entry inh inconclusive, Lassa entry inh inconclusive and Shiga toxin inh 87.5*.
COc1ccc(CC(=O)c2ccc(O)cc2O)cc1 was read as AMA1-RON2 inh -11.8%, CHX counter 49.4* and Shiga toxin inh 59.0*.
O=C(/C=C1\SC(=O)N(CC(=O)Nc2ccc(F)cc2)C1=O)Nc1ccc(Cl)cc1 was read as AMA1-RON2 inh 4.0%[2.32 µM], CHX counter 31.7*, MARV entry inh 5.9%, Lassa entry inh -2.4% and Shiga toxin inh 85.9*.
COc1cc(/C=N/N(CCO)C2=NS(=O)(=O)c3ccccc32)cc(OC)c1OC was read as AMA1-RON2 inh -4.7%, CHX counter -1.2, MARV entry inh inconclusive, Lassa entry inh -16.9%[46.1 µM] and Shiga toxin inh -1.8.
CCCCN(CCCC)Cc1cc(=O)oc2cc(OC)c(Cl)cc12 was read as AMA1-RON2 inh 4.3%.
For Cn1c(C(=O)NCCc2ccccc2)cc2c(=O)n3ccccc3nc21 the results were Lassa entry inh 35.8%[46.1 µM].
`Cc1cccc(NS(=O)(=O)c2ccc(C)c(C(=O)OCC(=O)Nc3cc(C)on3)c2)c1` gave AMA1-RON2 inh -5.1%, CHX counter -2.7, MARV entry inh inconclusive, Lassa entry inh 4.47µM* and Shiga toxin inh -33.1.
Cn1nccc1C(=O)N/N=C/c1c(O)ccc2ccccc12 was read as AMA1-RON2 inh 93.0%, CHX counter 28.0* and Shiga toxin inh 46.9*.
COC(=O)c1[nH]c2ccc(Br)cc2c1NC(=O)CN1CCCc2ccccc21 was read as AMA1-RON2 inh 0.0%, CHX counter 0.9, MARV entry inh inconclusive, Lassa entry inh inconclusive and Shiga toxin inh 13.7.
Cc1ccc(NC2=C(N3CCOCC3)C(=O)c3ccccc3C2=O)cc1 was read as AMA1-RON2 inh 23.8µM*, CHX counter 47.1*, MARV entry inh inconclusive, Lassa entry inh inconclusive and Shiga toxin inh 71.7*.
For CN1C(=O)/C(=C2\SC(N)=NC2=O)c2ccccc21 the results were AMA1-RON2 inh -10.4%, CHX counter 0.4, MARV entry inh inconclusive, Lassa entry inh inconclusive and Shiga toxin inh -2.2.
CCCCCCCc1ccc(-c2ccc(O)cc2)nc1 was read as AMA1-RON2 inh -1.5%, CHX counter 30.7*, MARV entry inh -2.6%[46.1 µM], Lassa entry inh -6.2% and Shiga toxin inh 80.7*.
COc1ccc(CC(=O)c2cc(OC)c(OC)cc2CC(=O)O)cc1OC was read as AMA1-RON2 inh -3.1%, CHX counter -2.5, MARV entry inh -1.1%, Lassa entry inh 2.9% and Shiga toxin inh 38.1.
CCOC(=O)c1c(C)[nH]c(C2=NNC(=Nc3ccccc3)SC2)c1C was read as AMA1-RON2 inh 18.7%, CHX counter 20.5*, MARV entry inh 1.3% and Shiga toxin inh 29.6*.

Screens as filed in PubChem.
